Reference: PubChem BioAssay (NCI)
Compounds without any hit were thinned out: in the full panel of roughly 79,000, 15% have a hit. Values without a mark were called inactive. Active and inactive are the calls of the source. No stated cut-off is given here; in the data, active means growth inhibition above about 70%; inactive means the rest.

How the values were obtained:
[1] = NCI Yeast Anticancer Drug Screen. Data for the rad50 strain (AID 155);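 further: 0% = growth of vehicle-only cultures of the same strain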; conditions: S. cerevisiae rad50 strain growth inhibition, hits give high values; at 50.0 µM unless noted
Outline: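 Compounds were tested on a yeast strain with an engineered DNA damage repair alteration; the reported value is growth inhibition normalised to vehicle treatment.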

[2] = NCI Yeast Anticancer Drug Screen. Data for the mec2-1 strain (AID 157); conditions: S. cerevisiae mec2-1 strain, hits give high values; at 50.0 µM unless noted
Outline: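 Readout is yeast growth inhibition, normalised to vehicle-treated controls, in the mec2-1 strain exposed to compound.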

[3] = NCI Yeast Anticancer Drug Screen. Data for the sgs1 mgt1 strain (AID 161);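 further: 0% = growth of cultures given vehicle only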; conditions: S. cerevisiae sgs1 mgt1 strain, hits give high values; at 50.0 µM unless noted
Outline: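 Growth of a repair-deficient yeast mutant was monitored after compound treatment and expressed as inhibition relative to vehicle-treated cultures.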

[4] = NCI Yeast Anticancer Drug Screen. Data for the cln2 rad14 strain (AID 165);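 further: 0% = growth equal to vehicle treated cultures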; conditions: S. cerevisiae cln2 rad14 strain, hits give high values; at 50.0 µM unless noted
Outline: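 Relative to vehicle controls, growth inhibition of compound-treated cln2 rad14 yeast was recorded.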

[5] = NCI Yeast Anticancer Drug Screen. Data for the bub3 strain (AID 167); conditions: S. cerevisiae bub3 mutant strain, hits give high values; at 50.0 µM unless noted
Outline: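 Growth of a checkpoint-deficient yeast mutant is measured after compound exposure. Values represent inhibition relative to vehicle.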

[6] = NCI Yeast Anticancer Drug Screen. Data for the mlh1 rad18 strain (AID 175); conditions: S. cerevisiae mlh1 rad18 strain growth inhibition, hits give high values; at 50.0 µM unless noted
Outline: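 Test agents were incubated with a yeast strain of defined genotype (DNA damage repair defect). Inhibition of growth was derived by comparison with vehicle-exposed cultures.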

CCN(CC)CCNC(=O)c1cc(N2CCOCC2)ccn1
growth inhibition [1]: 23.3%
growth inhibition [2]: 11.7%
growth inhibition [3]: 18.5%
growth inhibition [4]: 1.05%
growth inhibition [5]: 30.6%
growth inhibition [6]: 45.5%

C=CCCC(=O)CC(=O)OCc1ccccc1
growth inhibition [1]: -7.2%
growth inhibition [2]: -31%
growth inhibition [3]: -1.15%
growth inhibition [4]: 8.05%
growth inhibition [5]: -37%
growth inhibition [6]: 16.1%

O=C(O)CCc1cnc[nH]1
growth inhibition [1]: -0.7%
growth inhibition [2]: -1.8%
growth inhibition [3]: 1.2%
growth inhibition [4]: 22.5%
growth inhibition [5]: 14.6%
growth inhibition [6]: 2.3%

CCS(=O)(=O)CC(O)CS(=O)(=O)CC
growth inhibition [1]: 6.5%
growth inhibition [2]: -6.35%
growth inhibition [3]: -38%
growth inhibition [4]: -4.95%
growth inhibition [5]: -6.35%
growth inhibition [6]: -15.4%

O=C(c1ccccc1)c1ccc2ccccc2c1
growth inhibition [1]: 24.8%
growth inhibition [2]: 13%
growth inhibition [3]: 0.65%
growth inhibition [4]: -13.2%
growth inhibition [5]: 14.9%
growth inhibition [6]: 28.3%

COc1ccc2nc3cc(Cl)ccc3c(SCC(=O)Nc3ccccc3-c3ccccc3NC(=O)CSc3c4ccc(Cl)cc4nc4ccc(OC)cc34)c2c1
growth inhibition [1]: -0.1%
growth inhibition [2]: -2.9%
growth inhibition [3]: -3.05%
growth inhibition [4]: 22.9%
growth inhibition [5]: 2.5%
growth inhibition [6]: 7.8%

Cc1cc(N)c(N)cc1C
growth inhibition [1]: 45.1%
growth inhibition [2]: 4.15%
growth inhibition [3]: 52.2%
growth inhibition [4]: 20.1%
growth inhibition [5]: 35.9%
growth inhibition [6]: 38.5%

CCCCC/C(=N\c1nc[nH]c1C(N)=O)OCC
growth inhibition [1]: -29.9%
growth inhibition [2]: -12.9%
growth inhibition [3]: -37.9%
growth inhibition [4]: -7.1%
growth inhibition [5]: -27.8%
growth inhibition [6]: -25.6%

COc1ccc(/C=C2/C/C(=C/c3ccc(OC)cc3)C2=O)cc1
growth inhibition [1]: 14.2%
growth inhibition [2]: 9.25%
growth inhibition [3]: 10.2%
growth inhibition [4]: 7.2%
growth inhibition [5]: 4.65%
growth inhibition [6]: 15%

CCN1CCC(S(=O)(=O)CCS(=O)(=O)C2CCN(CC)C2)C1 (stereo not given)
growth inhibition [1]: -6.3%
growth inhibition [2]: 0.55%
growth inhibition [3]: 11.7%
growth inhibition [4]: 3.6%
growth inhibition [5]: 17.3%
growth inhibition [6]: 2.05%

C=CCONC(=O)c1ccc(Cl)cc1
growth inhibition [1]: 0.5%
growth inhibition [2]: 1.75%
growth inhibition [3]: -4.2%
growth inhibition [4]: -5.5%
growth inhibition [5]: -19.2%
growth inhibition [6]: 27.3%

N#CCSc1ncnc2nc[nH]c12
growth inhibition [1]: 4.25%
growth inhibition [2]: 1.65%
growth inhibition [3]: -5.95%
growth inhibition [4]: 5.6%
growth inhibition [5]: 4.8%
growth inhibition [6]: 0.15%

CC(C)=C(Nc1ccccc1)NC(C)C
growth inhibition [1]: 47.4%
growth inhibition [2]: -19.1%
growth inhibition [3]: -28.4%
growth inhibition [4]: -16.2%
growth inhibition [5]: -40.6%
growth inhibition [6]: -3.15%

CCN(CC)C(=O)N(O)C1CCCCC1
growth inhibition [1]: -35.4%
growth inhibition [2]: 2.2%
growth inhibition [3]: -14.9%
growth inhibition [4]: 8.05%
growth inhibition [5]: 4.75%
growth inhibition [6]: -7.2%

CN(C)Cc1ccccc1
growth inhibition [1]: 28.8%
growth inhibition [2]: 15.8%
growth inhibition [3]: 14.8%
growth inhibition [4]: -58%
growth inhibition [5]: 11.1%
growth inhibition [6]: 17.6%

C1CCN(CCC2CCNCC2)CC1
growth inhibition [1]: -5.4%
growth inhibition [2]: -18.3%
growth inhibition [3]: -12.1%
growth inhibition [4]: 1.8%
growth inhibition [5]: 7.65%
growth inhibition [6]: -1.6%

N[N+]#COC1C(C(=O)NN)C1C(=O)NN (stereo not given)
growth inhibition [1]: -15.9%
growth inhibition [2]: -10.4%
growth inhibition [3]: -17.5%
growth inhibition [4]: 7.75%
growth inhibition [5]: 7.05%
growth inhibition [6]: -17.9%

COC(=O)C1(C)CCCC2(C)c3cc(OC)ccc3C(=O)CC12 (stereo not given)
growth inhibition [1]: 24.4%
growth inhibition [2]: 12.7%
growth inhibition [3]: 28%
growth inhibition [4]: 5.95%
growth inhibition [5]: 19.6%
growth inhibition [6]: 21.7%

CC(=C(C#N)C#N)c1csc2ccccc12
growth inhibition [1]: 9.1%
growth inhibition [2]: 14.8%
growth inhibition [3]: -4.35%
growth inhibition [4]: -34.5%
growth inhibition [5]: -14.8%
growth inhibition [6]: 21.9%

COCC(C)OC(=O)COc1ccccc1 (stereo not given)
growth inhibition [1]: 1.05%
growth inhibition [2]: -21.6%
growth inhibition [3]: -10.4%
growth inhibition [4]: -46.5%
growth inhibition [5]: -4.35%
growth inhibition [6]: -6.65%

CCCSCCC(NC(=O)c1ccccc1)C(=O)O (stereo not given)
growth inhibition [1]: -14.6%
growth inhibition [2]: -10%
growth inhibition [3]: -10.1%
growth inhibition [4]: -12.9%
growth inhibition [5]: -15.2%
growth inhibition [6]: -26.4%

COc1ccccc1CN1CCCN(Cc2ccccc2OC)C1c1ccc(N(C)C)cc1
growth inhibition [1]: 59.6%
growth inhibition [2]: 32.6%
growth inhibition [3]: 32.5%
growth inhibition [4]: 22.8%
growth inhibition [5]: 14.3%
growth inhibition [6]: 49.2%

COC1OC(COS(=O)(=O)c2ccc(C)cc2)C(OS(=O)(=O)c2ccc(C)cc2)C(OS(=O)(=O)c2ccc(C)cc2)C1OS(=O)(=O)c1ccc(C)cc1 (stereo not given)
growth inhibition [1]: -7.45%
growth inhibition [2]: -16.5%
growth inhibition [3]: -11.7%
growth inhibition [4]: -8.6%
growth inhibition [5]: 0.75%
growth inhibition [6]: 18.6%

O=C(C[n+]1ccccc1)c1ccc(O)c(I)c1
growth inhibition [1]: -5.4%
growth inhibition [2]: 7.65%
growth inhibition [3]: 21.9%
growth inhibition [4]: 21.7%
growth inhibition [5]: 0.35%
growth inhibition [6]: 7.4%

CC(COc1ccc(C(C)(C)C)cc1)OC=O (stereo not given)
growth inhibition [1]: 14.2%
growth inhibition [2]: 3.2%
growth inhibition [3]: 19.4%
growth inhibition [4]: -12.9%
growth inhibition [5]: 16.1%
growth inhibition [6]: -6.4%

O=S(=O)(NCCN1CCNC1=S)c1ccc(Cl)c(Cl)c1
growth inhibition [1]: -55.5%
growth inhibition [2]: -12.7%
growth inhibition [3]: -3.25%
growth inhibition [4]: -16.7%
growth inhibition [5]: -6.2%
growth inhibition [6]: -6.6%

O=C1NCCCC1C(=O)Nc1cccc2c1NCCC2 (stereo not given)
growth inhibition [1]: -10.2%
growth inhibition [2]: -40.4%
growth inhibition [3]: 0.95%
growth inhibition [4]: -1.45%
growth inhibition [5]: 39.6%
growth inhibition [6]: -32.4%

CC(=O)N1CCC(/C(C)=N/O)CC1
growth inhibition [1]: 4.9%
growth inhibition [2]: -10.1%
growth inhibition [3]: -12.6%
growth inhibition [4]: -33.8%
growth inhibition [5]: -13.8%
growth inhibition [6]: 0.45%

BrCC1CN=C(c2ccccc2)O1 (stereo not given)
growth inhibition [1]: -5.55%
growth inhibition [2]: -4%
growth inhibition [3]: 2.65%
growth inhibition [4]: -26.1%
growth inhibition [5]: 1.6%
growth inhibition [6]: -2.95%

C#CC1(O)C2CCc3cc(OC)ccc3C2CCC1(C)C(=O)OC (stereo not given)
growth inhibition [1]: 10.8%
growth inhibition [2]: -0.2%
growth inhibition [3]: 4.05%
growth inhibition [4]: 6.85%
growth inhibition [5]: -11.9%
growth inhibition [6]: -11.6%

CCCCN1C(=O)CC2[C@@H]3CCc4cc(OC(C)=O)ccc4C3CC[C@]2(C)C1=O (stereo not given in full)
growth inhibition [1]: 11.3%
growth inhibition [2]: 4.15%
growth inhibition [3]: 5.45%
growth inhibition [4]: 26.6%
growth inhibition [5]: -7.3%
growth inhibition [6]: -0.1%

CCOC(=O)C(=O)C(NC(=O)Cc1ccccc1)C(=O)OCC (stereo not given)
growth inhibition [1]: 27.2%
growth inhibition [2]: -8.55%
growth inhibition [3]: 1.85%
growth inhibition [4]: -15.8%
growth inhibition [5]: -0.25%
growth inhibition [6]: 17.1%

CC1=NN(c2ccc(S(=O)(=O)O)cc2)C(=O)C1N=Nc1ccc(-c2ccc(N=Nc3ccc(O)c(C(=O)O)c3)c(C)c2)cc1C (stereo not given)
growth inhibition [1]: 17.6%
growth inhibition [2]: 20.9%
growth inhibition [3]: 17.3%
growth inhibition [4]: 17.1%
growth inhibition [5]: 23.4%
growth inhibition [6]: 30.7%

CNC(=O)OCc1cc(C)cc(C)c1-c1ccco1
growth inhibition [1]: -4.95%
growth inhibition [2]: -9.15%
growth inhibition [3]: 28.4%
growth inhibition [4]: 4%
growth inhibition [5]: 10.3%
growth inhibition [6]: 7.05%

Nc1nc(CCc2ccc(NC(=O)CBr)cc2)c(CCCCc2ccccc2)c(=O)[nH]1
growth inhibition [1]: 16.4%
growth inhibition [2]: 1.85%
growth inhibition [3]: 25.8%
growth inhibition [4]: 24.2%
growth inhibition [5]: 3.75%
growth inhibition [6]: 16.2%

O=Cc1ccc(C=O)o1
growth inhibition [1]: 4.25%
growth inhibition [2]: -1.8%
growth inhibition [3]: 28.9%
growth inhibition [4]: 6.3%
growth inhibition [5]: -11.7%
growth inhibition [6]: 14.2%

CCCOC(=O)c1ccc(O)cc1.[Cu+2]
growth inhibition [1]: 5%
growth inhibition [2]: -13.3%
growth inhibition [3]: -14%
growth inhibition [4]: -34.4%
growth inhibition [5]: -3.05%
growth inhibition [6]: 12.7%

COC1OC2COc3ccccc3OC2C2C1N2C(N)=O (stereo not given)
growth inhibition [1]: 7.4%
growth inhibition [2]: 0.7%
growth inhibition [3]: 4.5%
growth inhibition [4]: -6.65%
growth inhibition [5]: -2.85%
growth inhibition [6]: 3.8%

COC(=O)OCCOC(=O)OC
growth inhibition [1]: 3.15%
growth inhibition [2]: 1.5%
growth inhibition [3]: -8.45%
growth inhibition [4]: 18.1%
growth inhibition [5]: 15.3%
growth inhibition [6]: 9.5%

COC(=O)c1ccccc1NS(=O)(=O)c1ccc(Cl)cc1
growth inhibition [1]: 42.2%
growth inhibition [2]: 66.1%
growth inhibition [3]: 75.7% (active)
growth inhibition [4]: 47.8%
growth inhibition [5]: 93% (active)
growth inhibition [6]: 82.2% (active)
